ASM inhibitor: Inhibitors of Secretory Acid Sphingomyelinase (S-ASM): qHTS; actives 0.006% (n = 340,000); Sphingomyelin phosphodiesterase (Homo sapiens), P17405; AID 504937, 2011; placental ASM, HMU-PC fluorogenic substrate, 60 min; Potency, µM (doses to about 57.5 µM), most hits filed as inhibitors
Target sequence (P17405 47-631 limits assumed): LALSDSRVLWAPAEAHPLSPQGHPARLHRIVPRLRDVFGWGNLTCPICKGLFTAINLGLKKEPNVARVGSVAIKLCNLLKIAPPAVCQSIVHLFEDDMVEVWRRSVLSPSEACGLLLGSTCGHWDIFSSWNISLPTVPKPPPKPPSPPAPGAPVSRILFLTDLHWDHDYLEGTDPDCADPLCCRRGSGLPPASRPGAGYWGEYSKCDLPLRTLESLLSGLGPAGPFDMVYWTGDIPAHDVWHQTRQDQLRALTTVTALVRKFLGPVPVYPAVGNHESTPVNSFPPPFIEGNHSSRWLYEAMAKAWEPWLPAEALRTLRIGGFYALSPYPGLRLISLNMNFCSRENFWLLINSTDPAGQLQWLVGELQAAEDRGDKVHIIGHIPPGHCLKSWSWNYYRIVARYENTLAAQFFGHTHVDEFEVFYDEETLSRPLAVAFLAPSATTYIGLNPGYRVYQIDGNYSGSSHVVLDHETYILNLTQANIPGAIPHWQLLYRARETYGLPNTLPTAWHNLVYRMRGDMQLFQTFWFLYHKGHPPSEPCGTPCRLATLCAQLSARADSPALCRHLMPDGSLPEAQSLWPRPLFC
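Fluorogenic HMU-PC substrate (9 uM final) is turned over by placental ASM in 60 min at 37 C after a 10 min compound preincubation. Reaction ended by alkaline stop (pH 10), with fluorescence read at 386/447 nm.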
HepG2 viability: qHTS for Inhibitors of TGF-b: Cytotox Counterscreen; HepG2 CAGA-GFP viability, ATP luminescence, 18 h; Potency, µM (titrated, usually from 46.1 µM), most hits filed as cytotoxic; actives 0.76% (n = 410,000)
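HepG2 CAGA-GFP cells (1000/well, DMEM with 1% FBS) received compound, then TGF-beta at 500 pg/mL final, and were incubated 18 hours at 37 degrees C. Viability was read by CellTiter-Glo luminescence. Media-only wells were set as complete cell-killing and DMSO as no toxicity.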
TGFb inhibitor: qHTS for Inhibitors of TGF-b; HepG2 CAGA-GFP TGF-b/SMAD3 reporter, GFP fluorescence, 18 h; TGF-beta stimulated, 500 pg/mL final; Potency, µM (titrated, usually from 46.1 µM), usual class: inhibitors; actives 1.2% (n = 410,000); AID 588855, 2011; also: nearly all actives have a fitted effect of over 65% in size
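HEPG2 CAGA-GFP, 1000 cells/well; 2 h settle, 37 C; cpd via pin tool; TGF-b 500 pg/mL final; 18 h, 37 C; GFP imaging ex488/em500-530; %Activity normalised to -TGF-b and +DMSO controls; CRC fit, curve class.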
IL-1B inflam inh: qHTS for Inhibitors of Inflammasome Signaling: IL-1-beta AlphaLISA Primary Screen | activity change, % at 57.5 µM | actives 4.7% (n = 360,000) | AID 743279, 2014 | THP-1 LPS/ATP IL-1B secretion, AlphaLISA, 16 h; active compounds read low; in the data active = activity change below about -50%; inconclusive = mostly about -30% to -49%
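THP-1 cells pretreated 1 hr with compounds (up to 57.5 uM final), then stimulated with LPS (250 ng/mL final) plus ATP (1.25 mM final); secreted IL-1B measured by AlphaLISA after 16 hr, decreased signal indicating inhibition.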
DT40 TDP1 no CPT: qHTS for Inhibitors of human tyrosyl-DNA phosphodiesterase 1 (TDP1): qHTS in cells in absence of CPT | Potency, µM (series often up to 46.2 µM), actives largely listed as inhibitors | DT40 Tdp1-/- hTDP1 cells, no CPT, ATP luminescence, 48 h | actives 15% (n = 420,000); also: nearly all actives have a fitted effect of over 55% in size
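DT40 Tdp1-/-;hTDP1 cells, no CPT (DMSO vehicle only), 400 cells/well; compounds pin-transferred; ≥48 hr, 37 °C; CellTiter-Glo 30 min RT dark, luminescence read.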
TDP1 cell CPT: qHTS for Inhibitors of human tyrosyl-DNA phosphodiesterase 1 (TDP1): qHTS in cells in presence of CPT; actives 12% (n = 420,000); Potency, µM (doses to about 46.2 µM), hits mostly inhibitors; chicken DT40 Tdp1-/-;hTDP1 cells + 20 nM CPT, ATP luminescence, 48 h; also: nearly all actives have a fitted effect of over 55% in size
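Chicken DT40 Tdp1-/- cells complemented with human TDP1, 400 cells/well, exposed to compounds plus 20 nM camptothecin for at least 48 h at 37 C; viability read as ATP content by CellTiter-Glo luminescence.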
A number is an active result. In the library only some 19% were active in any assay of this set; here they are far more common. Unless noted, calls follow the shape of the dose curve; as a rule, active = well fitted curve in the direction sought with a large enough effect; inconclusive = small, poorly fitted or top-dose-only effect, or another doubt; inactive = no such curve, though single readings can be large; an effect the other way counts as inactive or inconclusive.

For CCOC(=O)N1CCN(C(=O)c2ccccc2NC(=O)c2ccc(C(C)(C)C)cc2)CC1 the results were ASM inhibitor inactive, HepG2 viability inactive, TGFb inhibitor inactive, IL-1B inflam inh inactive, DT40 TDP1 no CPT inactive and TDP1 cell CPT inactive.
`Cn1cc([N+](=O)[O-])c(C(=O)Nc2nccs2)n1` gave ASM inhibitor inactive, HepG2 viability inactive, TGFb inhibitor inconclusive, IL-1B inflam inh -98, DT40 TDP1 no CPT inactive and TDP1 cell CPT inactive.
`Cc1nc([N+](=O)[O-])c(C(=O)OCc2ccccc2Br)n1C` gave ASM inhibitor inactive, HepG2 viability inactive, TGFb inhibitor inactive, IL-1B inflam inh inactive, DT40 TDP1 no CPT inconclusive and TDP1 cell CPT inactive.
For Cn1c(=O)cnc2cnc(Oc3ccccc3)nc21 the results were DT40 TDP1 no CPT inactive and TDP1 cell CPT inactive.
`COc1cc(NS(=O)(=O)c2ccc(C)c(C)c2)c(OC)cc1Cl` gave ASM inhibitor inactive, HepG2 viability inactive, TGFb inhibitor inactive, IL-1B inflam inh inactive, DT40 TDP1 no CPT inconclusive and TDP1 cell CPT 18µM.
Cc1cc(Br)ccc1NC(=O)CN1C(=O)c2cccnc2Sc2ccccc21 was read as HepG2 viability inactive, DT40 TDP1 no CPT inactive and TDP1 cell CPT inactive.
For CCOC(=O)C1(Cc2ccc(OC)cc2)CCN(C(=O)c2ccc3[nH]ccc3c2)CC1 the results were ASM inhibitor inactive, HepG2 viability inactive, TGFb inhibitor inconclusive, IL-1B inflam inh inactive, DT40 TDP1 no CPT 7.3µM and TDP1 cell CPT 9.2µM.
`CC(C)N(CCNC(=O)COc1ccc2oc3c(c2c1)CCCC3)C(C)C` gave ASM inhibitor inactive, HepG2 viability inactive, TGFb inhibitor inactive, IL-1B inflam inh -77.3, DT40 TDP1 no CPT 23.1µM and TDP1 cell CPT inconclusive.
